From PubChem BioAssay (EPA / NIEHS)
Where “and” joins values, the source holds several entries; their conditions need not be identical. Equal values may be shown once. Results filed as inconclusive are left out. A structure can be active in one record and inactive in another. Calls of active or inactive are those of the source. The calls were made as follows, unless noted: active = hit-call score of the fitted dose curve at least 0.9, where 1 is the maximum; inactive = score below 0.9.

Assays:
[1] = ACEA_ER_80hr: ACEA Biosciences xCELLigence Real-Time Cell Analysis on Estrogen Receptor Agonism for Proliferation (AID 2282667; active = hit-call score of the fitted dose curve at least 0.9, where 1 is the maximum); details: T47D proliferation, impedance (xCELLigence), 80 h
Outline: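 Real-time impedance growth kinetics of human T-47D breast cells read 80 h after dosing, gain-of-signal fitted relative to DMSO. Compounds: 1:4 serial series, top final concentration 100 uM, n = 2.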

[2] = APR_HepG2_MicrotubuleCSK_1hr: Apredica 1-hour HepG2 Assay for Microtubule CSK Stabilty (AID 2282669); details: HepG2 microtubule cytoskeleton imaging, actives raise or lower the signal
Outline: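 Alpha-tubulin immunofluorescence, imaged by automated high-content microscopy with Hoechst nuclear segmentation, measured cytoskeletal change after 1 h dosing of HepG2 at 0.39–200 uM in 0.5% DMSO. Activity fitted in both directions relative to DMSO.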

[3] = APR_HepG2_NuclearSize_1hr: Apredica 1-hour HepG2 Assay for Nuclear Size (AID 2282670); details: high-content imaging, actives raise or lower the signal
Outline: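 Nuclear size measured by high-content imaging of Hoechst 33342 nuclear stain after formaldehyde fixation; human HepG2 line exposed 1 hr to compounds at 0.39–200 uM in 0.5% DMSO, with bidirectional curve fitting relative to DMSO.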

[4] = APR_HepG2_p53Act_1hr: Apredica 1-hour HepG2 Assay for p53 Activation (AID 2282671); details: high-content imaging, actives raise or lower the signal
Outline: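 After 1 h exposure (0.39–200 uM, 0.5% DMSO final, duplicates), fixed HepG2 cells were labelled with anti-p53 antibody plus Hoechst nuclear stain. Fluorescence quantified by automated 20x imaging; changes fitted in both directions against DMSO.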

[5] = APR_HepG2_MitoticArrest_1hr: Apredica 1-hour HepG2 Assay for Mitotic Arrest (AID 2282672); details: high-content imaging, actives raise or lower the signal
Outline: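 Ten-point concentration series (0.39 to 200 uM, duplicates, 0.5% v/v DMSO) applied to human HepG2 liver cells for 1 hr. High-content imaging of phospho-histone H3 and Hoechst-stained nuclei after fixation and permeabilization; DMSO-normalised bidirectional fit.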

[6] = APR_HepG2_P-H2AX_1hr: Apredica 1-hour HepG2 Assay for H2AX Phosphorylation (AID 2282673); details: high-content imaging, actives raise or lower the signal
Outline: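 Phospho-H2A.x immunofluorescence (1:200, FITC secondary) plus Hoechst nuclear stain, quantified by high-content imaging in HepG2 after 1 hr compound exposure. Ten concentrations, 0.39 to 200 uM, in duplicate with 0.5% DMSO; fit both directions against DMSO.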

[7] = APR_HepG2_MitoMass_1hr: Apredica 1-hour HepG2 Assay for Mitochondrial Mass (AID 2282674); details: high-content imaging, actives raise or lower the signal
Outline: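 Mitochondrial mass is taken from MitoTracker Red CMXRos (250 nM, 30 min, pre-fixation) fluorescence imaged at 20x in HepG2 cells. Exposure lasted 1 hr across ten concentrations, 0.39 to 200 uM, 0.5% DMSO; DMSO baseline, bidirectional fitting.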

[8] = APR_HepG2_MitoMembPot_1hr: Apredica 1-hour HepG2 Assay for Mitochondrial Membrane Potential (AID 2282675); details: imaging, actives raise or lower the signal
Outline: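 Mitochondrial membrane potential read as MitoTracker Red CMXRos intensity by automated imaging of fixed HepG2 cells. Dye at 250 nM for 30 min pre-fixation; compounds 0.39 to 200 uM for 1 hour, duplicate wells, 0.5% DMSO.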

[9] = APR_HepG2_CellCycleArrest_1hr: Apredica 1-hour HepG2 Assay for Cell Cycle Arrest (AID 2282666); details: high-content imaging, actives raise or lower the signal
Outline: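 Cell cycle arrest scored from nuclear DNA content (Hoechst 33342) using high-content imaging of fixed HepG2 cells after 1 h treatment across 0.39–200 uM, in duplicate. Gain or loss fitted relative to 0.5% DMSO.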

[10] = APR_HepG2_CellLoss_1hr: Apredica 1-hour HepG2 Assay for Cell Loss (AID 2282668); details: high-content imaging;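 also: curves fitted both ways against DMSO so gain or loss of cells counts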
Outline: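 Cell number comes from high-content imaging of Hoechst-labelled nuclei in fixed HepG2 cells. Cells were exposed for 1 h to ten concentrations from 0.39 to 200 uM in 0.5% DMSO. Gain or loss was fitted against DMSO controls.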

Measured: AC50

C#CCOC(=O)[C@@H](C)Oc1ccc(Oc2ncc(Cl)cc2F)cc1
inactive: [1] | [2] | [3] | [4] | [5] | [6] | [7] | [8]

C[C@]12CC[C@@H]3c4ccc(O)cc4C[C@@H](CCCCCCCCCS(=O)CCCC(F)(F)C(F)(F)F)[C@H]3[C@@H]1CC[C@@H]2O (stereo partly specified)
active: [1] 6.15 µM and 9.53 µM

O=C(O)c1ccccc1
inactive: [1]

CCOC(=O)c1ccc(O)cc1
active: [1] 11.4 µM [middle of 4 runs]

Cc1nn(C)c(Oc2ccccc2)c1C=NOCc1ccc(C(=O)OC(C)(C)C)cc1
inactive: [9] | [2] | [3] | [4] | [5] | [6] | [7] | [8]
active: [1] 0.00439 µM

OB(O)O
inactive: [1] | [10] | [2] | [3] | [4] | [5] | [6] | [8]

CCCCOC(=O)C(C)Oc1ccc(Oc2ccc(C(F)(F)F)cn2)cc1 (stereo unspecified)
active: [1] 0.0178 µM
inactive: [2] | [3] | [4] | [5] | [6] | [8]

CCCCC(CC)CN1C(=O)C2C3C=CC(C3)C2C1=O (stereo unspecified)
inactive: [1] | [2] | [3] | [4] | [5] | [6] | [8]

N[C@@H](Cc1cc(I)c(Oc2ccc(O)c(I)c2)c(I)c1)C(=O)O
active: [1] 40 µM and 25 µM

S=C(S)NCCNC(=S)S.[Mn+2].[S-]C([S-])=NCCN=C([S-])[S-].[Zn+2]
inactive: [9] | [2] | [3] | [5] | [6] | [8]

O=C(c1ccc(O)cc1O)c1ccc(O)cc1O
active: [1] 756 nM and 805 nM and 548 nM

CCN(CC)C(=O)c1cccc(C)c1
inactive: [9] | [1] | [2] | [3] | [5] | [6] | [8]

CCCCN(CCC(=O)OCC)C(C)=O
inactive: [1]

CCCOC(=O)c1ccc(C(=O)OCCC)nc1
inactive: [9] | [1] | [2] | [3] | [4] | [5] | [6] | [7] | [8]

CCCN(CCC)C(=O)SCC
inactive: [9] | [1] | [10] | [2] | [3] | [4] | [5] | [6] | [8]

CC(=O)S[C@@H]1CC2=CC(=O)CC[C@]2(C)[C@H]2CC[C@@]3(C)[C@@H](CC[C@@]34CCC(=O)O4)[C@H]12
inactive: [1]
active: [1] 10.7 µM and 174 nM

CCCCOC(=O)[C@@H](C)Oc1ccc(Oc2ccc(C(F)(F)F)cn2)cc1
active: [1] 13.7 µM
inactive: [2] | [3] | [4] | [5] | [6] | [8]

COCCO
inactive: [9] | [1] | [2] | [3] | [4] | [5] | [6] | [7] | [8]

CCSC(=O)N(CC(C)C)CC(C)C
inactive: [1] | [2] | [3] | [4] | [5] | [6] | [8]

CCOC(=O)NCCOc1ccc(Oc2ccccc2)cc1
inactive: [1] | [2] | [3] | [4] | [5] | [6] | [8]

COc1nc(C)nc(NC(=O)NS(=O)(=O)c2ccccc2OCCCl)n1
inactive: [9] | [2] | [3] | [4] | [5] | [6] | [8]

CCC(O)=C1C(=O)CC(C(=O)O)CC1=O (stereo unspecified)
inactive: [9] | [10] | [2] | [3] | [4] | [5] | [6] | [8]

CCOC(=O)C(C)Oc1ccc(Oc2cnc3cc(Cl)ccc3n2)cc1 (stereo unspecified)
inactive: [1] | [10] | [2] | [3] | [5] | [6] | [8]

CCCCN(CCCC)C(=S)S
active: [1] 89.4 µM

CCN(Cc1c(F)cccc1Cl)c1c([N+](=O)[O-])cc(C(F)(F)F)cc1[N+](=O)[O-]
inactive: [10] | [2] | [3] | [4] | [5] | [6] | [8]
active: [1] 2.12 µM

O=C(c1ccccc1)C1CCCCC1
active: [1] 9.92 µM and 6.21 µM and 50 µM

CC(C)CCCCCCc1ccc(O)cc1
active: [1] 320 nM [middle of 4 runs]

C[C@]12C[C@H](O)[C@H]3[C@@H](CCC4=CC(=O)CC[C@@]43C)[C@@H]1CC[C@@H]2C(=O)CO
active: [1] 32.8 nM and 26.6 nM and 102 nM

C#C[C@]1(O)CC[C@H]2[C@@H]3CCC4=CC(=O)CC[C@@H]4[C@H]3CC[C@@]21CC
active: [1] 2.58 nM and 3.4 nM and 143 nM

O=C(Nc1ccc([N+](=O)[O-])cc1Cl)c1cc(Cl)ccc1O
active: [8] 1.94 µM
inactive: [9] | [1] | [10] | [2] | [3] | [4] | [5] | [6]

COC(=O)c1ccc(CNS(C)(=O)=O)cc1S(=O)(=O)NC(=O)Nc1nc(OC)cc(OC)n1
inactive: [2] | [3] | [4] | [5] | [6] | [8]

COC(=O)c1ccc(I)cc1S(=O)(=O)NC(=O)Nc1nc(C)nc(OC)n1
inactive: [10] | [2] | [3] | [4] | [5] | [6] | [8]

COC(=O)c1c(Cl)nn(C)c1S(=O)(=O)NC(=O)Nc1nc(OC)cc(OC)n1
inactive: [2] | [3] | [4] | [5] | [6] | [8]
